Reference: PubChem BioAssay
Active and inactive are the calls of the source.

Molecular target: NADPH oxidase 4 (Homo sapiens) (UniProt Q9NPH5)
Assay: compounds shifting NOX4 Amplex Red fluorescence – cell-based, HEK293-NOX4, tetracycline-induced, NOX inhibitor project, primary screen (AID 1160)
Conditions: HEK293-NOX4, Amplex Red H2O2 fluorescence, 45 min; higher = more signal, called active from +8 up or from −8 down

Chain of NADPH oxidase 4 (Homo sapiens) (Q9NPH5 whole entry, looked up): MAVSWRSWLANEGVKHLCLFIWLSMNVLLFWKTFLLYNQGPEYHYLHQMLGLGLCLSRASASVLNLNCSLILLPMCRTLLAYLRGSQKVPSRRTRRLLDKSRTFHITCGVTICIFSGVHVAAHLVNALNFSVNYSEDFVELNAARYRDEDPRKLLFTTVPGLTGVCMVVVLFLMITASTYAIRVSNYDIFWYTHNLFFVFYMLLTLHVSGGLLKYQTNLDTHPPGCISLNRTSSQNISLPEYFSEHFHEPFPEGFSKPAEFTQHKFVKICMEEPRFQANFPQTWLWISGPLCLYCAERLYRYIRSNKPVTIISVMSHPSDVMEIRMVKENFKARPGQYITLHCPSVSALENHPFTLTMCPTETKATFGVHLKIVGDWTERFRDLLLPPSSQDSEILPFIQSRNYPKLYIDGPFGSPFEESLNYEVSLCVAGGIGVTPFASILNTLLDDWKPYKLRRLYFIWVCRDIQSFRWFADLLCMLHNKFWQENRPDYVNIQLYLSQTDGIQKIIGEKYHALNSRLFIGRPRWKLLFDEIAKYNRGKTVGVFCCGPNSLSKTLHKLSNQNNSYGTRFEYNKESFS

z-score, inactive:
C[N+](C)(C)CCCC[C@@H]1NC(=O)[C@@H]2C[C@H](C(=O)O)[C@H](c3cccc(OCCO)c3)N2C1=O 0.877, COCCOC(=O)N1C(=O)[C@@]2(c3cc(C#CCC(C(=O)OC)C(=O)OC)ccc31)[C@H](c1ccc(OCCO)cc1)N1[C@H](c3ccccc3)[C@H](c3ccccc3)OC(=O)[C@H]1[C@@H]2C(N)=O 0.988, Cc1cc(C)c(C(O)C2C=CC3C(=O)N(c4ccccc4)C(=O)C3N2Nc2ccc([N+](=O)[O-])cc2)c(C)c1 (stereo not given) -0.661, O=C(CS)NCCCCCNC(=O)[C@@H]1C[C@@H]2C(=O)N3CCC[C@H]3C(=O)N2[C@@H]1c1ccc(O)cc1 0.313, C[C@@H]1ON(c2ccccc2)[C@H](c2ccccc2)[C@H]1C(=O)N1C(=O)OC[C@H]1Cc1ccccc1 -0.104, [N-]=[N+]=Nc1ccccc1[C@@H]1OC(c2ccc(OCCCO)cc2)=N[C@]1(CCS(=O)(=O)c1ccccc1)C(=O)NCc1ccccc1 0.642, COc1ccc([Si](C)(C)[C@@H]2[C@@H](CC(=O)N(CCO)Cc3ccccc3)O[C@]3(C(=O)N(Cc4ccc(N5CCOC5=O)cc4)c4ccccc43)[C@H]2C)cc1 1.18, COc1ccccc1CN1C(=O)c2ccccc2[C@@H](C(=O)NCC(C)C)[C@@H]1c1ccc(CO)cc1 -0.496, COC(=O)[C@@]1(Cc2ccc(F)cc2)[C@@H]2[C@@H](CC(=O)[C@H]2CC(=O)C(=O)N2CCCC2)CN1C(=O)c1ccccc1 0.478, CC1CC/C=C\[C@H]2OC34C=CCN(c5ccc(Cl)cc5)C(=O)[C@H]3N(C(CO)C(C)C)C(=O)[C@]4(C)C2C(=O)O1 (stereo not given in full) -0.264, C=CCC(OC(C)=O)[C@@H]1[C@@H](N(Cc2cccc3ccccc23)C(=O)Cc2ccc(F)cc2)c2cc(OCCCO)ccc2N1C(=O)Cc1ccc(OC)cc1 (stereo not given in full) 0.113, COC(=O)[C@]1(Cc2ccccc2CN=[N+]=[N-])N=C(c2ccc(OCCCO)cc2)O[C@@H]1c1ccccc1 -1.59, CCCc1cc2c(n1Cc1ccc(OC)cc1)C(C)C1CN(C(=O)c3ccccc3)C(C)(C(=O)OC)C21 (stereo not given) -3.23, CN(C)C(=O)[C@@]1(CCC(=O)OC(C)(C)C)N=C(c2ccc(OCCCO)cc2)O[C@H]1c1ccccc1N=[N+]=[N-] 0.0136, CCN(CC)c1ccc(N2CC=CC34O[C@@H]5/C=C\CCCOC(=O)C5[C@H]3C(=O)N(CCCCCO)[C@@H]4C2=O)cc1 (stereo not given in full) -0.21, COC(=O)[C@@]1(Cc2ccc(F)cc2)[C@H]2c3cc(C(=O)N(C)C)n(CCSCCO)c3C[C@H]2CN1C(=O)c1ccccc1 -0.303, C=CCNC(=O)[C@@H]1[C@H]2C(=O)O[C@H](c3ccccc3)[C@H](c3ccccc3)N2[C@H](c2ccc(O)cc2)[C@@]12C(=O)Nc1ccc(C#CCCO)cc12 -0.449, COC(=O)C(CC#Cc1ccc2c(c1)[C@]1(C(=O)N2)[C@H](c2ccccc2OCCO)N2[C@H](c3ccccc3)[C@H](c3ccccc3)OC(=O)[C@H]2[C@@H]1C(=O)Nc1nc2ccccc2s1)C(=O)OC 0.517, COC(=O)[C@@]1(Cc2ccc(OC)cc2)[C@H]2c3cc(C(=O)N4CCCC4)n(CCc4ccc(O)c(OC)c4)c3C[C@H]2CN1C(=O)c1ccccc1 -1.39, CCOC(=O)C[C@H]1[C@H](OC(=O)c2ccccc2-c2ccccc2)[C@@H](NC(=O)c2ccccc2)c2cc(OCCCO)ccc2N1C(=O)Cc1ccc(OC)cc1 1.22, C=C(/C(=C/C[C@@H](OC(=O)c1ccncc1)c1ccccc1OCCO)c1cnc2ccccc2c1)C(C)C -1.11, COCCOC(=O)N1C(=O)[C@@]2(c3cc(C#CCC(C(=O)OC)C(=O)OC)ccc31)[C@H](C(=O)N1CCCCCCC1)[C@H]1C(=O)O[C@H](c3ccccc3)[C@H](c3ccccc3)N1[C@@H]2c1ccc(O)cc1 -0.378, NC(=O)NCC#Cc1ccc2c(c1)[C@]1(C(=O)N2)[C@H](c2ccc(OCCO)cc2)N2[C@H](c3ccccc3)[C@H](c3ccccc3)OC(=O)[C@H]2[C@@H]1C(=O)N1CCCCCCC1 1.15, C=C(CCCC)/C(=C/C[C@H](OC(=O)c1ccncc1)c1ccc(CO)o1)c1cc(C(=O)OC)ccc1OC -0.903, O=C1N(CCS(=O)(=O)c2ccccc2)Cc2ccccc2C[C@@]12COC(c1ccc(OCCCO)cc1)=N2 -0.159, C[N+](C)(C)CCCCNC(=O)[C@H]1C[C@H]2C(=O)NCC(=O)N2[C@H]1c1ccc(O)cc1 -0.769, CC(C)N1C(=O)c2ccccc2[C@](C)(C(=O)O)[C@@H]1c1ccc(CO)cc1 -0.166, C[N+](C)(C)CCCCCCNC(=O)[C@@H]1C[C@@H]2C(=O)NCC(=O)N2[C@@H]1c1ccc(O)cc1 0.899, COCCCNC(=O)[C@@]1(Cc2ccccc2CN=[N+]=[N-])N=C(c2ccc(OCCCO)cc2)O[C@H]1c1ccccc1N=[N+]=[N-] 1.3, COC(=O)[C@@]1(Cc2ccc(OC)cc2)[C@H]2c3cc(C(=O)N(C)C)n(CCF)c3C[C@H]2CN1C(=O)c1ccccc1 2.58, C=CCNC(=O)[C@H]1[C@@H]2C(=O)O[C@@H](c3ccccc3)[C@@H](c3ccccc3)N2[C@@H](c2ccc(OCCO)cc2)[C@]12C(=O)N(C(=O)OCCOC)c1ccc(C#CC3=CCCCC3)cc12 0.421, O=C1C2C=CC(C(O)c3cccc4ccccc34)N(Nc3ccccc3)C2C(=O)N1c1ccccc1 (stereo not given) -3.83, COc1ccc(C#Cc2ccc3c(c2)[C@]2(C(=O)N3)[C@H](C(=O)O)[C@H]3C(=O)O[C@H](c4ccccc4)[C@H](c4ccccc4)N3[C@@H]2c2ccc(OCCO)cc2)cc1 -0.925, C=CCOC(=O)[C@H]1[C@@H]2C(=O)O[C@@H](c3ccccc3)[C@@H](c3ccccc3)N2[C@@H](c2ccc(OCCOC(=O)[C@H]3C[C@H]4C(=O)N[C@@H](CCCCN(C)C)C(=O)N4[C@H]3c3ccc(O)cc3)cc2)[C@]12C(=O)Nc1ccccc12 1.05, COC(=O)[C@@]1(Cc2ccccc2)[C@H]2c3cc(C(=O)N(C)C)n(Cc4ccccn4)c3C[C@H]2CN1C(=O)c1ccccc1 -1.87
